Values joined by “and” are separate entries in the source; they are usually repeats but may differ in a detail not shown here. Equal values may be shown once. Results filed as inconclusive are left out. The source holds several records for some structures; these can differ, active in one and inactive in another. Active and inactive are the calls of the source. Unless noted, the call rests on the fitted dose curve; in most records, active means well fitted curve in the direction sought with a large enough effect in the repeat runs; inconclusive means weak or mixed curves; inactive means no such curve, though single readings can be large; an effect the other way counts as inactive or inconclusive.
What was measured:
[1] = qHTS assay to test for compound auto fluorescence at 535 nm (green) in HEK293 cells (AID 720680)
[2] = qHTS assay to test for compound auto fluorescence at 460 nm (blue) in HEK293 cell free culture (AID 720681)
Method in brief: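 Compounds were added to cell-free DMEM with 10% FBS and fluorescence read directly. The blue channel used 405 nm excitation and 460 nm emission, with triamterene as the reference fluorophore.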

[3] = qHTS assay to test for compound auto fluorescence at 535 nm (green) in HEK293 cell free culture (AID 720682)
Method in brief: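 Using fluorescein as calibrant, autofluorescence was quantified at 485/535 nm in cell-free DMEM containing 10% FBS after pintool addition of compound or vehicle.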

[4] = qHTS assay to test for compound auto fluorescence at 590 nm (red) in HepG2 cell free culture (AID 720684)
Method in brief: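 Rose Bengal sodium served as the reference for red signal. Test compounds were dispensed into serum-containing MEM (10% FBS) without cells, and plates were read at 540/590 nm.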

[5] = qHTS assay to test for compound auto fluorescence at 460 nm (blue) in HepG2 cell free culture (AID 720685)
Method in brief: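 Cell-free plates of MEM plus 10% FBS received 23 nL compound or DMSO vehicle; blue-channel (405/460 nm) intensity scored against triamterene as reference fluorophore.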

[6] = qHTS assay to test for compound auto fluorescence at 535 nm (green) in HepG2 cell free culture (AID 720686)
[7] = qHTS assay to identify small molecule antagonists of the glucocorticoid receptor (GR) signaling pathway - cell viability counter screen (AID 720693); further: nearly all actives have a fitted effect of over 55% in size; further: potency means the concentration at half of the fitted maximal effect
[8] = qHTS assay for identifying genotoxic compounds that show differential cytotoxicity against isogenic chicken DT40 cell lines with known DNA damage response pathways - wild type cell line (AID 743012); further: nearly all actives have a fitted effect of over 60% in size; further: potency means the concentration at half of the fitted maximal effect
Method in brief: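 Cytotoxicity in repair-proficient parental chicken DT40 cells serves as the comparator for Rad54/Ku70- and Rev3-deficient lines. Cells were exposed to compounds for 40 h at 37 C/5% CO2, and ATP-based luminescence (CellTiter-Glo) measured viability.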

[9] = qHTS assay for identifying genotoxic compounds that show differential cytotoxicity against isogenic chicken DT40 cell lines with known DNA damage response pathways - Rev3 mutant cell line (AID 743014); further: nearly all actives have a fitted effect of over 55% in size; further: potency means the concentration at half of the fitted maximal effect
[10] = qHTS assay for identifying genotoxic compounds that show differential cytotoxicity against isogenic chicken DT40 cell lines with known DNA damage response pathways - Rad54/Ku70 mutant cell line (AID 743015); further: nearly all actives have a fitted effect of over 60% in size; further: potency means the concentration at half of the fitted maximal effect
[11] = qHTS assay to identify small molecule antagonists of the androgen receptor (AR) signaling pathway - cell viability counter screen (AID 743033; further: nearly all actives have a fitted effect of over 45% in size; further: potency means the concentration at half of the fitted maximal effect)
[12] = qHTS assay to identify small molecule antagonists of the androgen receptor (AR) signaling pathway using the MDA cell line - cell viability counter screen (AID 743041; further: nearly all actives have a fitted effect of over 45% in size; further: potency means the concentration at half of the fitted maximal effect)
Method in brief: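 Cytotoxicity counter screen: MDA-kb2 AR-luc cells, compound + R1881, 16 h, 37C, 0% CO2; CellTiter-Fluor added at 15.5 h, fluorescence read after 30 min.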

[13] = qHTS assay to test for compound auto fluorescence at 460 nm (blue) in HepG2 cells (AID 720687)
Method in brief: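 HepG2 cells in MEM with 10% FBS, attached overnight at 37 C, were exposed to compound or DMSO for 1 hr at 37 C, 5% CO2. Blue fluorescence was read at 405/460 nm, with triamterene as reference fluorophore.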

[14] = molecular target: Glucocorticoid receptor (Homo sapiens) (UniProt P04150); assay: qHTS assay to identify small molecule antagonists of the glucocorticoid receptor (GR) signaling pathway (AID 720692; active means well fitted inhibition curve with a large enough effect in the signal ratio in the repeat runs, not every such curve was filed as active; the % refers to the signal ratio; further: potency means the concentration at half of the fitted maximal effect)
Method in brief: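 Antagonism was scored as loss of dexamethasone-driven (5 nM final) reporter signal in HeLa cells bearing a glucocorticoid response element–beta-lactamase construct, after 18 h compound exposure at 37 C and 2 h FRET substrate loading.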

[15] = qHTS assay to test for compound auto fluorescence at 590 nm (red) in HEK293 cell free culture (AID 720683)
Method in brief: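 Cell-free wells of DMEM with 10% FBS received compound, and intrinsic fluorescence was read at excitation/emission 540/590 nm. Values expressed as equivalence to Rose Bengal sodium.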

[16] = molecular target: Glucocorticoid receptor (Homo sapiens) (UniProt P04150); assay: qHTS assay to identify small molecule agonists of the glucocorticoid receptor (GR) signaling pathway (AID 720691; active means well fitted activation curve with a large enough effect in the signal ratio in the repeat runs, not every such curve was filed as active; the % refers to the signal ratio)
Method in brief: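 Steps: seed GR-bla HeLa cells, incubate 4 h at 37 C/5% CO2; pin-transfer DMSO-dissolved compounds; incubate 18 h at 37 C; add LiveBLAzer B/G FRET substrate; after 2 h at room temperature, measure fluorescence.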

Measured: Potency

Chain of Glucocorticoid receptor (Homo sapiens) (P04150 whole entry, looked up): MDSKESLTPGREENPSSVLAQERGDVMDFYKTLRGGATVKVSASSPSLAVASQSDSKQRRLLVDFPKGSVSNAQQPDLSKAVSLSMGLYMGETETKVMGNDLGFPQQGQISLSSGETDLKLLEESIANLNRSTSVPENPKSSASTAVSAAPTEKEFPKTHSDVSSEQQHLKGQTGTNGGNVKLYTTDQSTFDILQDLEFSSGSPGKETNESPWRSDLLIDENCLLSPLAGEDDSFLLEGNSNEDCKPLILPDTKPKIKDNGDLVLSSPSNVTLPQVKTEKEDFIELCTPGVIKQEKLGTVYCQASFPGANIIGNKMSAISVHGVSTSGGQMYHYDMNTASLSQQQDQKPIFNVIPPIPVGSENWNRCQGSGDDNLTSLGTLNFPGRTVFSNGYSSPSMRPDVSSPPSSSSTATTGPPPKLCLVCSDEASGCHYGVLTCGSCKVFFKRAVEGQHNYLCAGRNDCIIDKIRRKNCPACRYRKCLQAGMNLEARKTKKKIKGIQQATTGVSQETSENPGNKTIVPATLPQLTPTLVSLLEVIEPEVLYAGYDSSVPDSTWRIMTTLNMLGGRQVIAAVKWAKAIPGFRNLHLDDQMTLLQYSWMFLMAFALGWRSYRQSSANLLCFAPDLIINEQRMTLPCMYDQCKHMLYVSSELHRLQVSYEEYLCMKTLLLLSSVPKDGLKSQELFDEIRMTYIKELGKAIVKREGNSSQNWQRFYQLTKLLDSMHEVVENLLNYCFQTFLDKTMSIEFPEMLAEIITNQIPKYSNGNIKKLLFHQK

CC[n+]1c(-c2ccccc2)c2cc(N)ccc2c2ccc(N)cc21
active: [7] 16.9 µM and 19 µM and 13.7 µM | [8] 211 nM and 531 nM and 171 nM | [9] 376 nM and 841 nM and 96.4 nM | [10] 298 nM and 750 nM and 85.9 nM | [11] 12 µM and 4.88 µM | [12] 13.3 µM and 26.6 µM and 30.5 µM
inactive: [1] | [2] | [3] | [4] | [5] | [6]

CCCCCCCC[N+](C)(CCCCCCCC)CCCCCCCC
active: [7] 13.8 µM and 5.5 µM and 11 µM | [8] 768 nM and 433 nM and 306 nM | [9] 433 nM and 686 nM | [10] 610 nM and 273 nM and 386 nM | [11] 3.46 µM and 872 nM and 3.47 µM | [12] 17.2 µM and 2.73 µM and 15.4 µM
inactive: [1] | [2] | [3] | [4] | [5] | [6]

CCOP(=O)(OCC)OCC
not listed: [15] | [16]
inactive: all other assays above

CS(=O)(=O)NC(=O)c1cc(Oc2ccc(C(F)(F)F)cc2Cl)ccc1[N+](=O)[O-]
not listed: [13] | [14] | [15] | [16]
inactive: all other assays above

O=C1Nc2ccc(Cl)cc2C(c2ccccc2)=NC1O (stereo not drawn)
not listed: [8] | [9] | [10] | [13] | [14] | [16]
inactive: all other assays above

CC(C)COC(=O)c1ccccc1C(=O)OCC(C)C
active: [8] 27.3 µM | [10] 48.6 µM
not listed: [2] | [9] | [15] | [16]
inactive: all other assays above

Nc1ncn[nH]1
not listed: [2] | [14] | [16]
inactive: all other assays above

ClC(Cl)=C(Cl)C(Cl)=C(Cl)Cl
not listed: [2] | [13]
inactive: all other assays above

Brc1ccc(Br)cc1
not listed: [2] | [13] | [14] | [16]
inactive: all other assays above

Clc1cccc(Cl)c1
not listed: [2] | [14] | [16]
inactive: all other assays above

C[C@]12CCC(=O)C=C1CC[C@@H]1[C@@H]2CC[C@@]2(C)[C@H]1CC[C@]2(C)O
active: [14] 6.01 µM and 4.25 µM and 2.61 µM | [7] 15.5 µM | [8] 29.8 µM and 26.6 µM and 21.7 µM | [9] 26.6 µM and 29.8 µM and 26 µM | [10] 29.8 µM and 26.6 µM and 26.7 µM
not listed: [2] | [13] | [16]
inactive: all other assays above

NN=C(N)N
not listed: [2] | [9] | [14] | [16]
inactive: all other assays above

CC1CC(=O)O1 (stereo not drawn)
not listed: [2] | [14]
inactive: all other assays above

Cc1cccc(N=Nc2ccc(N(C)C)cc2)c1
inactive and 27.3 µM (active): [9] | [10]
not listed: [2] | [8] | [14]
inactive: all other assays above

CC(C)(O)C#N
not listed: [2] | [14] | [15] | [16]
inactive: all other assays above

Source: PubChem BioAssay (Tox21)
